Experimental data from PubChem BioAssay.
Calls of active or inactive are those of the source. Unless noted, no rule for the calls is given here.

Key:
[1] = system: Wnt5a (protein binding on small-molecule microarray); assay: small molecules binding Wnt5a protein – biophysical, small-molecule microarray, 635/667 nm fluorescence, primary screen (AID 1142); conditions: 635 nm fluorescence, higher = more signal;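 also: fluorescence read at 667 nm with signal to noise per printed feature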
[2] = ATP-based viability of Huh7 replicon cells – cell-based, CellTiter-Glo luminescence, basal, 48 h, cytotoxicity control for HCV replication inhibitor project, primary screen (AID 1143); conditions: higher = more signal, called active from +8 up or from −8 down;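 also: Huh7 hepatoma cells carrying a hepatitis C replication reporter with no stimulus; test concentration not given here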
[3] = Pseudomonas biofilm growth suppression – PAO1 strain, BacTiter-Glo luminescence, LB-PBS, primary screen (AID 1144); conditions: P. aeruginosa PAO1 biofilm, 12 h, higher = more signal
[4] = basal CRE-LacZ reporter activity in PC12 – cell-based, unstimulated, primary screen (AID 1145); conditions: no forskolin, luminescence, 4.5 h, higher = more signal, called active from +8 up or from −8 down
[5] = forskolin-driven CRE-LacZ activity in PC12 – cell-based, CRE-LacZ reporter, forskolin-stimulated, primary screen (AID 1146); conditions: luminescence, 4.5 h, higher = more signal, called active from +8 up or from −8 down;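 also: PC12 cells with 6xCRE LacZ reporter stimulated by forskolin 10 µM; beta-galactosidase reporter signal reflecting CREB driven transcription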
[6] = biological target: Streptavidin (Streptomyces avidinii) (UniProt P22629); assay: compounds binding control protein streptavidin – biophysical, small-molecule microarray, 635/667 nm fluorescence, artefact control for SMM compound annotation, primary screen (AID 1147); conditions: higher = more signal;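 also: signal reflects streptavidin binding to arrayed compounds as a control protein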
Sequence of Streptavidin (Streptomyces avidinii) (P22629 whole entry, looked up): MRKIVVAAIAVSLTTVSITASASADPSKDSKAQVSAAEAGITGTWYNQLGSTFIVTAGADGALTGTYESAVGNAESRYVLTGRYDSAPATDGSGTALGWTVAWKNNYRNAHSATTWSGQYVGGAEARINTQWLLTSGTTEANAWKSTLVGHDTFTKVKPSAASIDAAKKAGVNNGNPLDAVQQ

[7] = probe aInhba binding on compound microarray – biochemical, small-molecule microarray, 635/667 nm fluorescence, primary screen (AID 1148); conditions: higher = more signal;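 also: score merges 667nm spot fluorescence with signal-to-noise for antibody binding to printed compounds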
Torsin-1A (Homo sapiens) [8] = biological target: Torsin-1A (Homo sapiens) (UniProt O14656); assay: TOR1A wild-type binding on microarray – cell lysate, small-molecule microarray, lysate, 635/667 nm, primary screen (AID 1149); conditions: COS7 hTOR1A-WT lysate, 635 nm fluorescence, higher = more signal
Sequence of Torsin-1A (Homo sapiens) (O14656 whole entry, looked up): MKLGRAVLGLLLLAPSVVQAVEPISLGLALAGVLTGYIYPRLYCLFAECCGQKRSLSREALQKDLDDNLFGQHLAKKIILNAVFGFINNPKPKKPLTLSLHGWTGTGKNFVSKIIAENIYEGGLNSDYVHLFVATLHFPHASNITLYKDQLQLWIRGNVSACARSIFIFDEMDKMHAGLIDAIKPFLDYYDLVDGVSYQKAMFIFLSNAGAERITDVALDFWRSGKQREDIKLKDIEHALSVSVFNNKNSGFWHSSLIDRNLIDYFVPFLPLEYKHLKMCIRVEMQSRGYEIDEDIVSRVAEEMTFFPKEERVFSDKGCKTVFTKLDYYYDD

Torsin-1A (Homo sapiens) [9] = biological target: Torsin-1A (Homo sapiens) (UniProt O14656); assay: torsin A mutant lysate binding on microarrays – cell lysate, small-molecule microarray, COS7 lysate, 635/667 nm fluorescence, primary screen (AID 1150); conditions: COS7 hTOR1A mutant lysate, 635 nm fluorescence, higher = more signal;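 also: score pools 667 nm emission and signal to noise measuring lysate protein binding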
[10] = system: Sonic hedgehog protein (Shh); assay: Sonic hedgehog microarray binding compounds – biochemical, small-molecule microarray, 635/667 nm fluorescence, primary screen (AID 1151); conditions: 635 nm fluorescence, higher = more signal;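 also: Shh protein binding to compounds spotted on small-molecule microarray slides; score combines spot fluorescence intensity with signal-to-noise across triplicate slides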
[11] = optical density shifts of acrAB sulA E. coli – strain DRC41, OD650, 48 h, E. coli filamentation inducer project, primary screen (AID 1152); conditions: higher = more signal, called active from +8 up or from −8 down;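 also: E. coli MC1000 strain DRC41 lacking acrAB efflux pump and sulA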
[12] = probe aLefty1 binding on compound microarray – biochemical, small-molecule microarray, 635/667 nm fluorescence, primary screen (AID 1153); conditions: higher = more signal;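 also: score merges spot fluorescence with signal-to-noise ratio from the scanned slide images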
[13] = plasmodial surface anion channel blockers, osmotic lysis – cell-based, P. falciparum Indochina, OD700, 1 h, primary screen (AID 1154); conditions: P. falciparum Indochina infected RBC osmotic lysis, higher = more signal, called active from +8 up or from −8 down
[14] = plasmodial surface anion channel blockers, osmotic lysis – cell-based, P. falciparum Indochina, OD700, 2 h, primary screen (AID 1155);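 also: lysis reports solute entry through the parasite surface anion channel PSAC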; conditions: P. falciparum Indochina infected erythrocytes, higher = more signal, called active from +8 up or from −8 down
[15] = changes in parasitized red cell lysis, either direction – P. falciparum Indochina, OD700, 3 h, PSAC antagonist project, primary screen (AID 1156); conditions: P. falciparum-infected erythrocytes, osmotic lysis, higher = more signal, called active from +8 up or from −8 down
[16] = plasmodial surface anion channel blockers, osmotic lysis – cell-based, P. falciparum Indochina, OD700, 18 h, primary screen (AID 1157); conditions: P. falciparum Indochina infected erythrocytes, osmotic lysis OD700, 18 h; higher = more signal, called active from +8 up or from −8 down
[17] = S6 kinase pathway phospho-S6 level changes – cell-based, A549, cytoblot, luminescence, serum-stimulated, primary screen (AID 1158); conditions: 5 h, higher = more signal;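 also: serum-stimulated A549 lung adenocarcinoma cells; signal is phosphorylated S6 detected by cytoblot immunostaining with HRP secondary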
[18] = biological target: NADPH oxidase 2 (Homo sapiens) (UniProt P04839); assay: compounds shifting NOX2 Amplex Red fluorescence – cell-based, HEK293-NOX2, PMA-stimulated, NOX inhibitor project, primary screen (AID 1159); conditions: 45 min, higher = more signal, called active from +8 up or from −8 down; also: test concentration not given here
Sequence of NADPH oxidase 2 (Homo sapiens) (P04839 whole entry, looked up): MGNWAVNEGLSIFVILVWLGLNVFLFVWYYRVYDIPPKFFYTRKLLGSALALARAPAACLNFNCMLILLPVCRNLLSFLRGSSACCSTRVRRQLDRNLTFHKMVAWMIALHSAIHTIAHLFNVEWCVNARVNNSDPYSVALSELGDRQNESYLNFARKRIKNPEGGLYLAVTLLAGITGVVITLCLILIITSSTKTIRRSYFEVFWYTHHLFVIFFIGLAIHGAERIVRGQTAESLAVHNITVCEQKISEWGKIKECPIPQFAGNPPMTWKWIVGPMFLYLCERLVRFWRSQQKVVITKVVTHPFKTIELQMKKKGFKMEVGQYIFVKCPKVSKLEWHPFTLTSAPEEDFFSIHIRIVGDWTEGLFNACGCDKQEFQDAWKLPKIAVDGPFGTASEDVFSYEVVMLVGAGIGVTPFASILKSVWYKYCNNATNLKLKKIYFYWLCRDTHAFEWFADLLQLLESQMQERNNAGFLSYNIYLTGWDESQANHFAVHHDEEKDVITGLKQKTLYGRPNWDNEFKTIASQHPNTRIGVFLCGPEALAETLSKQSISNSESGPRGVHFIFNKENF

[19] = biological target: NADPH oxidase 4 (Homo sapiens) (UniProt Q9NPH5); assay: compounds shifting NOX4 Amplex Red fluorescence – cell-based, HEK293-NOX4, tetracycline-induced, NOX inhibitor project, primary screen (AID 1160); conditions: HEK293-NOX4, Amplex Red H2O2 fluorescence, 45 min; higher = more signal, called active from +8 up or from −8 down
Sequence of NADPH oxidase 4 (Homo sapiens) (Q9NPH5 whole entry, looked up): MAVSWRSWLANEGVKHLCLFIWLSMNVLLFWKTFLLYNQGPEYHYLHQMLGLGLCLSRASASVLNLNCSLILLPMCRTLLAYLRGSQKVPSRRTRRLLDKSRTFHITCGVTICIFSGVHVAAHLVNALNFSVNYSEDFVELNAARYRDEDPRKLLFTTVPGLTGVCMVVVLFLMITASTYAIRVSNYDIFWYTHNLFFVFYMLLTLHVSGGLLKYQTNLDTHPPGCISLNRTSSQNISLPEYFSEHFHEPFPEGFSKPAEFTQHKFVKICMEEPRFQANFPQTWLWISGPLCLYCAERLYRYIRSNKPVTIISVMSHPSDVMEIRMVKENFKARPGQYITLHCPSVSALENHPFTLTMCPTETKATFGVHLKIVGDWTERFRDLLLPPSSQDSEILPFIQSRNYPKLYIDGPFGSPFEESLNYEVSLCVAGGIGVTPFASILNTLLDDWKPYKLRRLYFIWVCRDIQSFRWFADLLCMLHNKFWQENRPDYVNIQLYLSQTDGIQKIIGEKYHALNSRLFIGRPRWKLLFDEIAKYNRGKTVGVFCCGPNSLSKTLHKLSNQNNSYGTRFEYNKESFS

[20] = biological target: NADPH oxidase 5 (Homo sapiens) (UniProt Q96PH1); assay: compounds shifting NOX5 Amplex Red fluorescence – cell-based, HEK293-NOX5, NOX inhibitor project, primary screen (AID 1161); conditions: HEK293-NOX5, ionomycin, 45 min, higher = more signal
Sequence of NADPH oxidase 5 (Homo sapiens) (Q96PH1 whole entry, looked up): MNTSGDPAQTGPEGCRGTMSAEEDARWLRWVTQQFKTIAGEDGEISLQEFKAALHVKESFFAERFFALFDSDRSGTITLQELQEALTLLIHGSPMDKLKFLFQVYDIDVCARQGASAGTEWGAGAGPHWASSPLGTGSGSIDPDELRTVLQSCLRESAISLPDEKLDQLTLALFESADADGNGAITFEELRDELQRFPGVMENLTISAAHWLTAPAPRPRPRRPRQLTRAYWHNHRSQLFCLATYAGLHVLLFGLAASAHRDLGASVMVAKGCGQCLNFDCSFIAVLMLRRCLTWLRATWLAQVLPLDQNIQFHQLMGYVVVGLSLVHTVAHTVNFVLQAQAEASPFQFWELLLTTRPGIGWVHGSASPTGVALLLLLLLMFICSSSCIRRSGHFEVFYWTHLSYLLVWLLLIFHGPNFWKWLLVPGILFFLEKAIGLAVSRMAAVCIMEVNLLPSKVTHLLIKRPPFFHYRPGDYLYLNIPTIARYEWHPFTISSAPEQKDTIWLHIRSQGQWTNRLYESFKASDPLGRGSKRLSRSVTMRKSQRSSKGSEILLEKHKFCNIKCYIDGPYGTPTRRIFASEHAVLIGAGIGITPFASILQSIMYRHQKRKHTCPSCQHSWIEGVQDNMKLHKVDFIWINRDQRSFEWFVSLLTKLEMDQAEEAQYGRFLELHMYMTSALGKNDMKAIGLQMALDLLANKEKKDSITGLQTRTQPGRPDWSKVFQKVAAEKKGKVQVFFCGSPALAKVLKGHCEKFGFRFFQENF

| Compound | composite z-score [1] | z-score [2] | z-score [3] | z-score [4] | z-score [5] | composite z-score [6] | composite z-score [7] | composite z-score (Torsin-1A (Homo sapiens) [8]) | composite z-score (Torsin-1A (Homo sapiens) [9]) | composite z-score [10] | z-score [11] | composite z-score [12] | z-score [13] | z-score [14] | z-score [15] | z-score [16] | z-score [17] | z-score [18] | z-score [19] | z-score [20] |
| --- | --- | --- | --- | --- | --- | --- | --- | --- | --- | --- | --- | --- | --- | --- | --- | --- | --- | --- | --- | --- |
| O=C1C2C=CC(C(O)c3cc(C(F)(F)F)cc(C(F)(F)F)c3)N(Nc3ccccc3F)C2C(=O)N1c1ccccc1 (stereo not given) | 0.17 | -3.68 (inactive) | -0.476 (inactive) | 0.626 (inactive) | -0.0442 (inactive) | 0.714 | 0.385 | -0.0067 | 0.379 | -0.685 | -2.27 (inactive) | 1.01 | 4.38 (inactive) | 1.93 (inactive) | -3.51 (inactive) | 2.35 (inactive) | -0.746 | -0.648 (inactive) | -4.37 (inactive) | -1.58 |
| CN(C)CCCC[C@@H]1NC(=O)[C@@H]2C[C@H](C(=O)O)[C@H](c3cccc(OCCO)c3)N2C1=O | 0.471 | -0.37 (inactive) | -0.965 (inactive) | 1.11 (inactive) | 0.664 (inactive) | -0.634 | -0.258 | -0.0975 | -0.0752 | 0.212 | 0.408 (inactive) | -0.147 | 2.07 (inactive) | 0.2 (inactive) | -0.725 (inactive) | -0.0176 (inactive) | -0.564 | 1.11 (inactive) | 0.306 (inactive) | 1.18 |
| CO[C@H]1O[C@H](CO)[C@@H](OC(=O)c2ccc(Br)cc2)[C@@H]2OC(=O)[C@H](Cc3ccccc3)C/C=C/C[C@@H](Cc3ccccc3)C(=O)O[C@@H]12 | 0.293 | -3.95 (inactive) | -1.16 (inactive) | -0.0017 (inactive) | -0.175 (inactive) | 0.088 | -0.263 | -0.295 | -0.0307 | 0.984 | 2.28 (inactive) | -0.715 | 2.36 (inactive) | -0.765 (inactive) | -1.53 (inactive) | -1.02 (inactive) | 1.92 | -4.18 (inactive) | -0.416 (inactive) | -1.82 |
| O=C(NCC(O)CO)[C@@]1(CCS(=O)(=O)c2ccccc2)COC(c2ccc(OCCCO)cc2)=N1 (stereo not given in full) | 0.556 | -1.2 (inactive) | 0.063 (inactive) | 0.33 (inactive) | 0.0138 (inactive) | 0.985 | 0.228 | 1.13 | 1.91 | -0.504 | 0.457 (inactive) | 0.467 | 29.3 (active) | 22.3 (active) | 1.7 (inactive) | 2.91 (inactive) | -0.245 | 0.299 (inactive) | 1.77 (inactive) | 1.51 |
| COc1cc(NN2C(C(O)C3CCCCC3)C=CC3C(=O)N(c4ccccc4)C(=O)C32)cc(OC)c1OC (stereo not given) | 0.316 | -2.88 (inactive) | -0.408 (inactive) | 0.436 (inactive) | -0.0678 (inactive) | 0.775 | 0.121 | -0.224 | 0.335 | -0.686 | -1.02 (inactive) | -0.441 | 1.73 (inactive) | -0.35 (inactive) | 1.36 (inactive) | -1.16 (inactive) | 1.37 | -3.07 (inactive) | -5.15 (inactive) | -5.24 |
| Cc1ccc([C@H]2C(C(=O)O)=C[C@@H](C(C)(C)C)N2S(=O)(=O)c2ccc(C)cc2)cc1 | 0.285 | -0.117 (inactive) | 0.62 (inactive) | -0.312 (inactive) | 0.134 (inactive) | 1.54 | 0.271 | 0.0948 | 0.465 | 0.347 | -1.18 (inactive) | 0.141 | 0.212 (inactive) | 0.934 (inactive) | -0.627 (inactive) | 0.585 (inactive) | -0.213 | 0.96 (inactive) | -2.84 (inactive) | -0.357 |
| NC(=O)[C@@H]1[C@H]2C(=O)O[C@H](c3ccccc3)[C@H](c3ccccc3)N2[C@H](c2ccc(OCCO)cc2)[C@@]12C(=O)Nc1ccc(C#CCCO)cc12 | 0.257 | -0.952 (inactive) | -0.807 (inactive) | -0.0515 (inactive) | -0.195 (inactive) | 0.958 | -0.0736 | 0.632 | -0.565 | 0.0995 | 0.498 (inactive) | 0.0253 | 22.5 (active) | 4.8 (inactive) | 2.59 (inactive) | 0.908 (inactive) | 0.229 | 1.5 (inactive) | 1.15 (inactive) | 0.92 |
| COCCCNC(=O)[C@@]1(c2ccc([N+](=O)[O-])cc2)CC(=O)N(C(C)C)[C@@H]1c1ccc(CO)cc1 | 0.0039 | 0.433 (inactive) | 0.797 (inactive) | 0.495 (inactive) | 0.0212 (inactive) | -0.934 | 0.315 | 0.722 | 1.05 | 0.0776 | 0.569 (inactive) | 0.125 | 0.481 (inactive) | -0.135 (inactive) | -0.288 (inactive) | -0.0629 (inactive) | 0.361 | -0.635 (inactive) | 0.726 (inactive) | -0.0684 |
